# Experimental data from PubChem BioAssay AID463173 (ICCB-Longwood Screening Facility, Harvard Medical School, 2010).
# Among all 52,000 compounds or so, about 4,300 (8.3%) were called active. This excerpt belongs to a sample that is enriched for actives. A number with no mark means an inactive call. No stated cut-off is given here; in the data, active means survival mostly below about 52% (no sharp cut-off); inactive means mostly above about 56%.
# Tested on: DeltatarO mutant
# Assay: S. aureus survival, RN4220 and DeltatarO strains – OD600, teichoic acid synthesis inhibitors, primary screen (AID 463173)
# Settings: S. aureus RN4220 wild type/DeltatarO growth, OD600, 18 h, active compounds read low, screened at 18.75 µg/mL (by protocol)
row,SMILES,survival
1,c1ccc(-c2nc3ccccn3c2NC2CCCC2)nc1,1% (active)
2,Cc1ccc2c(CNCCc3ccc(Cl)cc3)c(C(=O)O)n(Cc3ccc(F)cc3)c2c1,8% (active)
3,CC(C)(C)c1ccc(C(=O)N2CCC(c3nc4ccccc4o3)CC2)cc1,86%
4,CN(C)S(=O)(=O)c1ccc(NC(=O)CNCc2ccco2)cc1,97%
5,CC(C)(C)C1CCc2c(sc(NC(=O)c3ccco3)c2C(=O)Nc2ccccc2Cl)C1 (stereo not given),135%
6,CCOC(=O)c1ccc(Nc2nc(C)cc(C)n2)cc1,85%
7,COc1ccc(OC)c(CNC(=O)c2ccccc2NC(=O)c2nsc3ccccc23)c1,92%
8,CCOc1ccccc1NC(=O)Cn1nnc2sc3c(c2c1=O)CCC(C(C)(C)C)C3 (stereo not given),106%
9,CCc1cccc(C)c1NS(=O)(=O)c1c(C(=O)N2CCCCCC2)c(C)n(C)c1C,101%
10,Cc1ccc(C)c(NS(=O)(=O)c2ccc3c4c(cccc24)C(=O)N3)c1,52% (active)
11,Cc1cc(Cl)ccc1OCC(=O)N1CCC(c2nc3ccccc3o2)CC1,54%
12,COc1ccc(Nc2ncc(C(=O)Nc3cc(C)ccc3OC)c3ccccc23)cc1,50%
13,O=C(NCc1ccc(Cl)cc1)C1CCCN(c2nc3ccccc3n3cccc23)C1 (stereo not given),82%
14,O=C(c1ccccc1)N1CCN(S(=O)(=O)c2ccccc2)CC1,68%
15,CC(=O)N1c2ccccc2C(=O)C1N1CCN(c2ccc(F)cc2)CC1 (stereo not given),94%
16,Cc1c(NC(=O)c2nc3ccccc3nc2N2CCCCC2)cccc1[N+](=O)[O-],100%
17,CCC(=O)Nc1nnc(S(=O)(=O)N2c3ccccc3CC2C)s1 (stereo not given),92%
18,CS(=O)(=O)N1CCc2cc(C(=O)Nc3ccc(Cl)c(C(F)(F)F)c3)ccc21,33% (active)
19,Cc1ccc(Nc2nc(C)cs2)cc1,82%
20,Cc1cc(N2CCN(c3cccc(C(F)(F)F)c3)CC2)n2nc(-c3ccccc3C)nc2n1,2% (active)

row,SMILES,survival
1,Cc1cc(C)n(C(C)CC(=O)Nc2cccc(C(F)(F)F)c2)n1 (stereo not given),73%
2,Cc1ccc(-n2c(SCC(=O)Nc3ccc4c(c3)OCO4)nc3c([nH]c4ccccc43)c2=O)cc1,128%
3,CCn1cc(S(=O)(=O)c2cc(C)cc(C)c2)c(=O)c2cc(F)c(N3CCCC3)cc21,109%
4,CC1Cc2ccccc2N1S(=O)(=O)c1nnc(NC(=O)c2cccc(F)c2)s1 (stereo not given),6% (active)
5,Cc1nc2c(C(=O)NCCc3ccccc3)c[nH]n2c(=O)c1Cc1ccc(F)cc1Cl,-16% (active)
6,COc1ccccc1-c1cc(C(=O)N2CCCCC2C)no1 (stereo not given),11% (active)
7,COc1ccc(NC(=O)CSC2=Nc3ccccc3C3=NC(CCC(=O)NCc4cccs4)C(=O)N23)cc1 (stereo not given),93%
8,Cc1ccc(S(=O)(=O)C(CNC(=O)C(=O)NCCc2ccccc2)c2cccs2)cc1 (stereo not given),107%
9,CC(C)Oc1ccc(C(=O)Nc2nonc2-c2ccc(OC(C)C)cc2)cc1,75%
10,Cc1ccccc1Cn1c(CN2CCC(C(=O)NCc3ccc(Cl)cc3)CC2)cc2ccccc21,67%
11,O=S1(=O)c2ccccc2-c2cc(Br)ccc21,79%
12,CN(C)c1ccc(CNC(=O)C2CCN(S(=O)(=O)c3cn(C)cn3)CC2)cc1,0% (active)
13,COc1ccc(C)c2sc(NC(=O)c3ccc(S(=O)(=O)N4CCCC4)cc3)nc12,101%
14,CCOCCCNc1nc2cc(OC)c(OC)cc2c2nc(-c3ccccc3)nn12,44% (active)
15,O=c1[nH]c(SCc2ccc(Br)cc2)nc2c1CCCC2,52%
16,Cn1c(C(O)c2ccccc2)n[nH]c1=S (stereo not given),93%
17,CCn1c(C(=O)NCc2ccccc2Cl)cc2sc(Cl)cc21,63%
18,O=C(NCC(c1cccnc1)N1CCN(Cc2ccccc2)CC1)C(=O)Nc1cccc(Cl)c1 (stereo not given),77%
19,Cc1cccc(C)c1NC(=O)CCC(=O)O,76%
20,CC(=O)c1ccc(N2CCN(S(=O)(=O)c3ccc(-c4cc(C(F)(F)F)on4)s3)CC2)cc1,96%

row,SMILES,survival
1,Cc1cc2nc(-c3cccc(NC(=O)c4cccc5ccccc45)c3)oc2cc1C,57%
2,Cc1ccc(-c2nc(S(=O)(=O)c3ccc(C)cc3)c(N3CCN(c4ccccc4)CC3)o2)cc1,97%
3,O=S(=O)(c1ccc(Cl)cc1)c1nc(-c2ccco2)oc1SCc1ccccc1F,62%
4,Cc1cccc(NC(=O)c2oc3ccccc3c2NC(=O)c2cc(=O)c3ccccc3o2)c1,73%
5,COc1cccc(OCCSc2nc3ccccc3n2CC(=O)N2CCOCC2)c1,44% (active)
6,Cc1ccc(NCc2nnc(SCC(=O)N3CCOCC3)o2)c(C)c1,74%
7,Cc1cc(C)c2c(n1)nn1c(C)c(CCC(=O)NCc3ccccc3Cl)c(C)nc21,82%
8,CC(C)CCNC(=O)CN1C(=O)c2cccnc2Oc2ccccc21,85%
9,CCOC(=O)c1cc2c(=O)n3ccccc3nc2n(Cc2ccco2)c1=NC(=O)c1ccc(Br)cc1,55%
10,CC(C)Cn1cc(NC(=O)N2CCN(c3cccc(C(F)(F)F)c3)CC2)c2ccccc2c1=O,77%
11,Cc1cc(-c2ccc(S(=O)(=O)N3CCN(c4ccc(Cl)cc4)CC3)s2)on1,124%
12,Cc1ccc(-c2ccc(=O)n(CC(=O)NC(C)c3ccccc3)n2)cc1 (stereo not given),69%
13,Cc1ccc(CSc2ncccc2C(=O)O)cc1,87%
14,CCCCNc1nc2c(c(=O)n(Cc3ccccc3)c(=O)n2C)n1C,66%
15,CCOC(=O)C1CCCN(S(=O)(=O)c2cc3c4c(c2)CC(=O)N4CCC3)C1 (stereo not given),93%
16,COc1cccc(-n2c(SCC(N)=O)nc3c(oc4ccccc43)c2=O)c1,67%
17,Cc1cccc(Nc2nc(-c3ccccc3)c3cc(C)ccc3n2)c1,3% (active)
18,Cc1c(C(=O)Nc2ccc(F)c(F)c2)oc2ccc(S(=O)(=O)N3CCCCC3)cc12,52% (active)
19,COc1ccccc1NC(=O)c1c(C)cc(C)nc1SCC(=O)c1ccc(Cl)cc1,93%
20,CCOc1ccccc1NC(=O)CN(CCc1ccccc1)S(=O)(=O)c1ccc(C)cc1,106%
